High-throughput results from PubChem.
Hits are enriched below; roughly 4% of the tested compounds scored in any of these assays.
Beta cell apopt = blocks beta cell apoptosis | INS-1E cytokine-induced death, ATP luminescence, 48 h; percent of positive-control rescue, neutral wells zero | protection from apoptosis, % (no concentration beside the values) | hit rate 0.8% among 300,000 | AID 435005;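 active = Every replicate reaches about 75%, or at least half do and their mean reaches it too, limit read from the data; inconclusive = At least half of replicates reach the limit but their mean does not; inactive = Under half of replicates reach the limit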;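 note: 0% = cytokine-treated negative control wells and 100% = positive control rescue; higher means more ATP so stronger rescue from cytokine killing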
CSC inhib = cancer stem cell inhibition. cancer stem cell-like cells viability, luminescence. inhibition, % at 7.5 µM. hit rate 1.1% among 300,000; in the data active = inhibition above about 75%; inconclusive = no clear call, values can overlap the other calls; tested in HMLE shEcad cells
PAX8 reporter = lowers PAX8-driven luciferase in RMG-I cells. AID 652154. hit rate 1.2% among 360,000. RMG-I TPO-luciferase reporter, SteadyGlo, 24 h. inhibition, % at 12.6 µM;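 active = mean replicate inhibition at least 60% with every replicate also reaching 60%; inconclusive = only one of the two criteria is met; inactive = mean below 60% and not all replicates reaching 60%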;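 note: luciferase light reporting Pax8 driven TPO promoter activity; plate controls were median of neutral control wells for no effect and mitoxantrone controls for full effect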
Shn3 inh set2 = inhibitors of Schnurri-3 3'UTR reporter in osteoblasts | Clone20 osteoblast Shn3 3'UTR firefly luciferase, 24 h | inhibition, % at 12.5 µM | hit rate 0.52% among 360,000 | AID 588674;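 active = mean inhibition of at least 75% with every replicate also reaching 75%; inconclusive = mean inhibition at least 75% but some replicate below; inactive = mean inhibition below 75%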;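 note: 0% = median of neutral control wells and 100% = pilot-screen positive control compound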
Gli-Sufu block = blocks Gli-Sufu signaling in a luciferase reporter; Sufu-KO-LIGHT fibroblasts, Gli luciferase reporter luminescence; inhibition, % at 5 µM; hit rate 0.74% among 340,000; AID 588413;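 active = inhibition above about 55%, limit read from the data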;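 note: 0% = DMSO-treated cells and 100% = wells with medium but no cells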
Mdm2 MdmX PPI = inhibitors of human Mdm2/MdmX interaction | hit rate 3% among 330,000 | inhibition, % at 8 µM | SaOS-2 split-luciferase Mdm2/MdmX complementation, luminescence | O15151+Q00987 | AID 485346;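 active = inhibition of at least 50% at 8 µM in the primary screen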
* marks the source's active call; other numbers are inactive results; ? = inconclusive; . = no result shown.

SMILES	Beta cell apopt	CSC inhib	PAX8 reporter	Shn3 inh set2	Gli-Sufu block	Mdm2 MdmX PPI
C[C@@H]1CN([C@@H](C)CO)C(=O)Cc2cc(NC(=O)Nc3ccc(C(F)(F)F)cc3)ccc2O[C@H]1CN(C)Cc1ccc(C(F)(F)F)cc1	.	.	64*	.	.	.
CCCN1C(=O)S/C(=C\c2ccc(N3CCOCC3)o2)C1=O	-9	-4	6	89*	-25	10
Cn1nc([N+](=O)[O-])c(C(C#N)c2ccccn2)c(Cl)c1=O (stereo not drawn)	-40	88*	22	-9	3	23
CNC(=O)C[C@H]1CC[C@@H]2[C@H](COc3ccc(NC(=O)C4CC4)cc3C(=O)N2C)O1	.	.	-25	.	.	.
Cc1cccc2nc(-c3ccco3)c(Nc3ccccc3)n12	-4	5	10	6	4	-21
CCCN(CCC)S(=O)(=O)c1ccc(NC(=O)c2cc(C(=O)OC)cc([N+](=O)[O-])c2)cc1	-8	16	66*	53	-6	2
O=C(CCC(=O)Nc1ccc(Cl)cc1Cl)N/N=C/c1ccc([N+](=O)[O-])o1	107*	-9	26	26	9	8
O=C(Nc1nc2ccccc2[nH]1)c1cccs1	9	3	-75	-24	-55	-80
C[C@H](CO)N1C[C@H](C)[C@@H](CN(C)Cc2ccc(Oc3ccccc3)cc2)Oc2ccc(NS(=O)(=O)c3ccc(Cl)cc3)cc2CC1=O	.	.	101*	.	.	.
CCn1cc(C(=O)N[C@H](C)c2ccccc2)c(=O)c2cc(F)c(N3CCN(C)CC3)cc21	6	75*	.	-5	10	22
COc1ccccc1CNc1nc(Nc2cccc(-c3cnco3)c2)c2sccc2n1	.	.	74*	84	.	.
COCC(=O)N1[C@H](CO)[C@H]2c3ccccc3N(C(=O)C3CC3)C[C@H]21	.	.	10	.	.	.
O=c1[nH]c(CN2CCN(c3ccccn3)CC2)nc2c(Br)cc(Br)cc12	-12	81*	5	14	9	43
COc1cccc(C#Cc2ccc([C@@H]3[C@@H](C#N)N(C(=O)C4CCCCC4)[C@H]3CO)cc2)c1	.	.	77*	.	.	.
C[C@@H]1CN([C@@H](C)CO)C(=O)Cc2cc(NS(=O)(=O)c3ccccc3)ccc2O[C@H]1CN(C)Cc1ccc(C(F)(F)F)cc1	.	.	92*	.	.	.
C/C(=N/Nc1nc(-c2ccccc2)cc(-c2ccc(F)cc2)n1)c1cccc(N)c1	79*	43	-14	9	-13	42
CCOC(=O)CC1C(=O)NCCN1c1nc2ccc(C)cn2c(=O)c1/C=C1\SC(=S)N(CC(C)C)C1=O (stereo not drawn)	5	20	.	-7	-1	36
CN(C)c1ccc(-c2nc3ccccc3c(=O)[nH]2)cc1	9	19	81*	1	-76	-2
CO[C@H](CN(C)S(=O)(=O)c1ccc(F)cc1)[C@@H](C)CN(C(=O)Nc1ccccc1F)[C@H](C)CO	.	.	-57	.	.	.
C[C@@H]1CN([C@@H](C)CO)C(=O)c2c(c3ccccc3n2C)-c2ccccc2CO[C@@H]1CN(C)C(=O)Nc1ccc2c(c1)OCO2	.	.	16	.	.	.
COc1ccc(NC(=O)C2Cc3c(-c4cccc(C(C)=O)c4)ccnc3O2)cc1OC (stereo not drawn)	.	.	13	91*	.	.
N#Cc1c(NC(=O)Cn2c(=O)oc3ccccc32)oc(-c2ccccc2)c1-c1ccccc1	3	86*	.	-3	7	0
O=C(N/N=C/c1cc(O)ccc1Br)c1cccnc1	.	.	72*	71	3	26
COc1ccc(/C(C)=N\Nc2nc(-c3ccccc3)cc(=O)[nH]2)cc1	0	5	-14	8	32	3
C[C@@H]1CN([C@H](C)CO)C(=O)Cc2cc(NS(C)(=O)=O)ccc2O[C@@H]1CN(C)S(=O)(=O)c1cn(C)cn1	.	.	-39	.	.	.
CCCCCCSc1cc(-c2nc3ccc(C)cn3c2NCc2ccccc2)ccc1OC	117*	-7	1	-4	26	23
CCn1cc(/C=C/c2cc[n+](C)cc2)c2ccccc21	85*	12	77*	-12	58*	.
CC(C)C[C@@H]1COCc2cn(nn2)CC[C@H](Cc2ccccc2)C(=O)N1	.	.	-3	.	.	.
COc1ccc(-c2ccc3c(c2)[C@@H]2[C@@H](CCN2S(=O)(=O)c2ccc(OC)cc2)[C@@H](CO)N3C)cc1	.	.	85*	.	.	.
Cc1c(N/N=C(\C#N)C(=O)c2ccc(Cl)cc2)c(=O)n(-c2ccccc2)n1C	76*	26	64*	90*	49	.
